Screens (PubChem BioAssay)
Sampled rows, rich in hits. Any-hit rate of the full collection: about 2.8%.
D3 ag = activates the human D3 dopamine receptor; D3R DiscoveRx beta-arrestin cells, luminescence, 90 min; P35462; max activation, %; 410,000 compounds, 0.58% hits; in the data active means max activation above about 30%; further: 0% is about no effect
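Agonist-mode cell screen: cells plated at 1500/well and incubated overnight at 37 °C, then exposed to library compounds for 90 min at 37 °C. Detection reagent was added for 30–60 min at room temperature, and luminescence was read.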
B2AR arrestin = agonists driving beta-arrestin recruitment to human beta2-adrenergic receptor | Potency, µM (doses to about 46.1 µM), inactives show at the top dose activation, actives largely listed as activators | P07550 | beta-arrestin recruitment to beta2AR, cell-based reporter | 330,000 compounds, 0.02% hits | AID 492947; active means well fitted activation curve with a large enough effect; inconclusive means small, poorly fitted or top-dose-only effect;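 further: potency means the concentration at half of the fitted maximal effect; 0% = DMSO controls and full agonism = EC100 isoproterenol or metaproterenol; nearly all actives have a fitted effect of over 65% in size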
Target sequence (P07550 whole entry, looked up): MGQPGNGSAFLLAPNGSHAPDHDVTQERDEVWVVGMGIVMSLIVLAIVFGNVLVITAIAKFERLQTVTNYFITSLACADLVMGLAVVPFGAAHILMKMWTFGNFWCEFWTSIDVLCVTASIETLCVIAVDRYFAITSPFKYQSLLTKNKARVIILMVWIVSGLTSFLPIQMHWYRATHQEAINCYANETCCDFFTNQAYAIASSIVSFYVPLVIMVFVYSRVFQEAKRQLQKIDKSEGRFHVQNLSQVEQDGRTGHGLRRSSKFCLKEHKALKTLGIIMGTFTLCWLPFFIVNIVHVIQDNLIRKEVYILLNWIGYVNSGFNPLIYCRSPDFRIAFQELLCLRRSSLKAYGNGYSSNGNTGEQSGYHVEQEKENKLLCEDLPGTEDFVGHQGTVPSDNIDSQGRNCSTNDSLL
D3 antag = D3 dopamine receptor (human) antagonism. max response, negative = inhibition, %. D3R cells, DiscoveRx beta-arrestin luminescence, antagonist mode; stronger effect = lower value. P35462. 360,000 compounds, 2.5% hits; in the data active means max response below about -50%; inconclusive means no clear call, values can overlap the other calls; further: on the % scale 0 is the no-effect control and ±100 the full control effect
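Cells expressing the human receptor were seeded at 1500 cells/well, incubated overnight at 37 degrees C in 5% CO2, then exposed to library compounds with dopamine controls for 90 minutes at 37 degrees C before luminescent detection.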
Giardia killer = kills Giardia lamblia; Giardia lamblia trophozoite viability; activity change, % at 7.66 µM, hits read low; 340,000 compounds, 0.15% hits; AID 540267; in the data active means activity change below about -80%; inconclusive means between about -30% and that limit;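 further: parasites exposed to compound for two days anaerobically before the ATP read; on the % scale 0 is the no-effect control and ±100 the full control effect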
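Luminescence from cellular ATP indicates surviving trophozoites (100 cells/well) following 48 hrs anaerobic compound treatment at 37 deg C; signal develops 15-30 min at room temperature.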
* marks the source's active call; other numbers are inactive results; ? = inconclusive; nt = no result given.

SMILES	D3 ag	B2AR arrestin	D3 antag	Giardia killer
C=C1C=CS(=O)(=O)N(Cc2ccccc2)C1	nt	nt	nt	-6
C=CCOc1nc2c(c(=O)n(C)c(=O)n2C)n1Cc1ccc(Cl)cc1	2	0%	-28	-16
COCc1cc(C)nc(N2CCN(c3ccccc3)CC2)c1C#N	3	0%	20	7
O=C(N/N=C/c1ccc([N+](=O)[O-])o1)c1cn2ccc3ccccc3c2n1	13	-1%	-18	-95*
OC1(c2ccccc2)CCN(Cc2ccccc2)C2CCCCC21 (stereo unspecified)	12	0%	-85*	10
Clc1ccc(OCCOCCN2CCCCC2)c(Br)c1	-2	0%	46	2
Nc1nonc1OCCN1CCN(c2ccc([N+](=O)[O-])c3cccnc23)CC1	-8	-1%	-5	?
C=CCN=c1scc(C)n1/N=C/c1ccc(O)c(O)c1	31*	0%	13	-2
CCSc1ccc2c(c1)N(CCCN1CCN(C)CC1)c1ccccc1S2	-84	0%	-87*	-5
CNC(=O)c1cc(Oc2ccc(NC(=O)Nc3ccc(Cl)c(C(F)(F)F)c3)cc2)ccn1	0	0%	-58*	-7
O=C(Nc1ccc(C(=O)N2CCN(c3ccccc3F)CC2)cc1)c1nsc2ccccc12	2	nt	nt	nt
CC(NC(=O)CN1CCN(c2ncccn2)CC1)c1ccc(F)cc1 (stereo unspecified)	-8	0%	0	4
Cc1ccc(C)c(N2CCN(C(=O)C3CCN(Cc4nc(-c5cccc(Cl)c5)oc4C)CC3)CC2)c1	-7	nt	nt	nt
CCCCOc1ccc(-c2nnn(CCC(=O)N3CCOCC3)n2)cc1	7	0%	-96*	-11
Cc1ccc(S(=O)(=O)N2CCN(c3nc(-c4ccnnc4)nc4ccccc34)CC2)cc1	nt	nt	nt	-3
O=c1oc2cc(Br)ccc2n1CSC1=NCCS1	-9	0%	-53*	?
CC(=O)Nc1ccc2c(c1)nc(CCN1CCC(C)CC1)n2C	-42	0%	?	-22
Cc1ccc(C)c(S(=O)(=O)Nc2ccc(C(=O)N3CCOCC3)cc2)c1	-2	nt	-51*	nt
Fc1cccc(NC(=S)N2CCN(c3ccccn3)CC2)c1	-5	-1%	-9	-10
CC1CCN(CC(O)COc2ccc(-c3ccccc3)cc2)CC1 (stereo unspecified)	-16	1%	-73*	26
COC(=O)c1c(NS(=O)(=O)Cc2ccccc2)sc2c1CCCC2	-6	0%	-7	-13
Cc1ccc[n+](C(C)C(=O)Nc2ccc(C)c([N+](=O)[O-])c2)c1 (stereo unspecified)	-11	-1%	-70*	-10
Oc1ccc(Cl)cc1/C=N/c1nccs1	-11	0%	11	6
CCOC(=O)c1c(NC(C)=O)sc2c1CCN(Cc1ccccc1)C2	-12	0%	-19	-7
COc1ccccc1NC(=O)Nc1nc(C(N)C2CCCCC2)cs1 (stereo unspecified)	-17	nt	?	nt
SMILES	D3 ag	B2AR arrestin	D3 antag	Giardia killer
CCCCCCC(=O)N(O)C1CC(=O)N(Cc2ccccc2)C1=O (stereo unspecified)	-1	0%	-5	-1
C=CCn1c(SCC(=O)NCCO)nc2sc(C)c(C)c2c1=O	6	0%	1	7
c1cncc(-c2nn3c(Cn4nnc5ccccc54)nnc3s2)c1	51*	0%	19	10
CCC(C(=O)Nc1c(C)cccc1C)n1c(-c2ccc(-c3ccccc3)cc2)nc2ccccc21 (stereo unspecified)	71*	nt	-25	nt
COc1ccc(C(=O)N2CCCC2)cc1	-8	0%	-13	-16
COc1ccccc1N1CCN(C(=O)CN2C(=O)C3CCCCC3C2=O)CC1 (stereo unspecified)	0	0%	-16	-5
COc1ccccc1C(=O)Nc1ccc2nc(SCC(=O)N(C)C)sc2c1	3	0%	14	-19
Cc1cccc(OCCn2c(SCC(=O)O)nc3ccccc32)c1	-9	nt	nt	nt
O=C(Nc1ccc(Cl)cc1)N1CCSC1=NCc1ccccc1	1	0%	18	-6
CCOC(=O)c1c[nH]c(=S)n(-c2ccccc2)c1=O	30*	0%	-11	-8
COc1cc(NC(=O)c2cccs2)ccc1NC(=O)Cc1ccccc1	-12	1%	1	3
CC(=O)Nc1ccc(N2CCC(C)CC2)c([N+](=O)[O-])c1	7	0%	-8	-6
O=S(=O)(c1ccc(Cl)cc1)N1CCN(c2nc(-c3cccc(Br)c3)nc3ccccc23)CC1	nt	nt	nt	3
CCOc1cccc(/C=C/c2ccc3cccc(O)c3n2)c1O	1	0%	-56*	-8
CCOC(=O)c1ccccc1OCc1cc(C2Nc3ccccc3C(=O)N2c2cccc3ccccc23)ccc1OC (stereo unspecified)	nt	nt	nt	6
CN(C)c1ccc(-c2nc(-c3cccs3)c(-c3cccs3)[nH]2)cc1	-22	nt	nt	nt
c1ccc(-n2cnnn2)cc1	-16	nt	nt	nt
NC(=O)CC(NC(=O)Cc1cccc2ccccc12)c1ccc(N2CCCCCC2)c([N+](=O)[O-])c1 (stereo unspecified)	-37	0%	-68*	3
CCOC(=O)c1ccc(N2C(=O)C=CC2=O)cc1	4	0%	-82*	-17
C=CC[C@@H](CC(=O)N[C@@H](CO)Cc1ccccc1)C(=O)NC[C@@H](OC(=O)[C@@H](CC=C)Cc1ccc(F)cc1)c1ccccc1	5	0%	2	-7
C/C=C/c1cc(CN2CCN(c3ccccc3)CC2)c(O)c(OC)c1	-20	0%	-98*	5
COCCCNCCCCOc1cccc(Br)c1	-5	4%	-61*	7
CO/N=C(\C(=O)N[C@@H]1C(=O)N2C(C(=O)OCOC(=O)C(C)(C)C)=C(/C=C\c3scnc3C)CS[C@H]12)c1csc(N)n1	-11	nt	nt	nt
CCCN1Cc2cccc(C(=O)N3CCN(c4cc(Cl)ccc4C)CC3)c2C1=O	-4	0%	-51*	-6
Cc1nn(-c2ccccc2)c2[nH]c(=O)c(CNCCN3CCOCC3)cc12	2	0%	-66*	-8
CCC(C(=O)NC(C)(C)C)n1c(-c2ccc(C)cc2)nc2ccccc21 (stereo unspecified)	53*	nt	0	nt
COc1cc(C(=O)N2CCC(C(=O)Nc3cccc(C(C)=O)c3)CC2)cc(OC)c1OC	0	0%	-53*	0
Cc1cc(C)cc(NC(=O)Cn2c(C)cc(C)c(C#N)c2=O)c1	6	nt	nt	nt
COc1ccc(CN2C(=O)C(Cc3ccccc3)Nc3ncnc(N4CCCCC4)c32)cc1 (stereo unspecified)	-24	0%	-53*	3
O=C(NCc1ccccc1)c1nc(S(=O)(=O)Cc2ccccc2)ncc1Cl	1	0%	-78*	12
